VACV mCherry inh: inhibitors of vaccinia virus infection (mCherry reporter signal); Vaccinia virus mCherry reporter infection, fluorescence; 0.63% of 310,000 active; Potency, µM (highest dose often 36.5 µM), for inactives: at the highest dose activity change, negative = inhibition, most hits filed as inhibitors; AID 720579; calls by dose curve; tested in A549 cells; also: % is scaled to controls: 0 for no effect and ±100 for the full control effect; nearly all actives have a fitted effect of over 35% in size
Pf growth 96h: inhibits malaria parasite growth, 96 h. P. falciparum luciferase reporter growth, 96 h. 6.9% of 320,000 active. Potency, µM (titrated, usually from 28.7 µM), inactives show top-dose activity change, negative = inhibition, hits mostly inhibitors. AID 504834; also: % is scaled to controls: 0 for no effect and ±100 for the full control effect
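Infected RBCs, 2% Hct / 0.05% parasitemia final; luciferase-reporter P. falciparum; cpd 96 h, 37 C, 5% CO2; luciferase detection reagent; luminescence.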
Pf growth 48h: P. falciparum growth inhibition at 48 hours (one generation) | 5.9% of 310,000 active | Potency, µM (series often up to 28.7 µM), for inactives: at the highest dose activity change, negative = inhibition, actives largely listed as inhibitors | P. falciparum luciferase growth in erythrocytes, 48 h; also: % is scaled to controls: 0 for no effect and ±100 for the full control effect
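Erythrocytes infected with P. falciparum carrying an integrated firefly luciferase reporter (2% hematocrit, 0.1% parasitemia final) were exposed to compounds in RPMI 1640 with 0.5% Albumax at 37 C, 5% CO2. Growth inhibition was scored as reduced luminescence.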
HCV inhibitor: HCV inhibition; Huh7.5.1 HCVcc-Cre infection, luciferase reporter, 44 h; Potency, µM (series often up to 41.8 µM), for the others: at the top dose activity change, negative = inhibition, actives largely listed as inhibitors; 3.4% of 340,000 active; also: % is scaled to controls: 0 for no effect and ±100 for the full control effect
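Compounds are dispensed onto cells plated 4 h earlier at 1,000 per well, with HCVcc-Cre virus (about 0.5 moi) added next. Following 44 h of culture, luminescent signal is measured for 15 sec after 15 min with substrate at room temperature.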
VACV Venus inh: vaccinia inhibition (Venus reporter); AID 720580; 0.46% of 330,000 active; Vaccinia virus Venus reporter expression, fluorescence; Potency, µM (doses to about 36.5 µM), for the others: at the highest dose activity change, negative = inhibition, actives largely listed as inhibitors; calls by dose curve; tested in A549 cells; also: % is scaled to controls: 0 for no effect and ±100 for the full control effect; nearly all actives have a fitted effect of over 30% in size
NS1 function inh: influenza NS1 inhibition; Potency, µM (top dose mostly 46.1 µM), for inactives: at the top dose activity, positive = more growth; 0.4% of 270,000 active; calls by dose curve; also: actives are rising curves; nearly all actives have a fitted effect of over 50% in size
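Read-out: OD600 growth recovery of NS1-expressing budding yeast. Cells grown overnight at 30C in -URA glucose medium, washed, resuspended and diluted 1:100 in 2% galactose assay medium, pH 6.0. Same strain lacking NS1 served as positive control.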
Active calls of the source: *; i = inactive; u = inconclusive; x = no result shown; ! = a repeat was not active; [ ] = dose if it differs, or a comment. Sampled rows, rich in hits. Any-hit rate of the full collection: about 11%. Unless noted, calls follow the shape of the dose curve; as a rule, active = well fitted inhibition curve with a large enough effect; inconclusive = small, poorly fitted or top-dose-only effect, or another doubt; inactive = no such curve, though single readings can be large or run the other way. Potency is read from the fitted curve at half-maximal effect.

SMILES	VACV mCherry inh	Pf growth 96h	Pf growth 48h	HCV inhibitor	VACV Venus inh	NS1 function inh
Cc1ccc(S(=O)(=O)NCCC(=O)NNC(=O)c2ccccc2O)cc1C	-27%	8%	-5%	3.2µM*	-21%	x
Cc1nc2ccccc2cc1C(=O)NCc1ccc(F)cc1	-8%	10%	0%	u	-3%	2%
O=c1c2cnn(-c3ccccc3)c2nc(-c2ccco2)n1-c1ccccc1	x	10µM*	10µM*	13µM*	x	0%
COc1ccccc1CN1C[C@@H]2C[C@@H](c3ccc(C)cc3)N3CCC[C@@]23C1=O	u	u	u	u	-8%	-4%
O=c1cc(CN2CCN(C/C=C/c3ccccc3)CC2)c2cc(O)ccc2o1	x	2.9µM*	3.3µM*	u	x	-9%
COc1ccccc1-c1nnc(C2CCN(C(=O)c3ccccc3C)CC2)o1	-14%	x	x	x	-15%	x
Cc1c(NC(=S)N/N=C\c2ccccc2O)c(=O)n(-c2ccccc2)n1C	13µM*	u	-17%	u	u	7%
CCN(CC)CCN(C(=O)c1ccc([N+](=O)[O-])cc1)c1nc2ccc(OC)cc2s1	x	3%	6%	0%	x	x
O=C(CCc1ccccc1)NNC(=O)c1ccccc1Br	0%	36%	-12%	5%	-18%	7%
Cc1c(N(C)S(=O)(=O)c2cccc(C(=O)NCC3CCCO3)c2)c(=O)n(-c2ccccc2)n1C (stereo not drawn)	i	u	26%	18%	-10%	x
Cc1cc(Br)c(NC(=O)c2c(-c3c(Cl)cccc3Cl)noc2C)c(Br)c1	-3%	5.9µM*	10µM*	-19%	-13%	4%
O=C(NCc1ccc(-c2nc3ccccc3s2)cc1)c1ccco1	i	-2%	u	u	-17%	-3%
O=C(CN1C(=O)NC2(CCc3ccccc32)C1=O)Nc1cccc(Cl)c1 (stereo not drawn)	i	x	x	5%	-24%	x
Nc1ccc2nc(-c3ccccc3)c(-c3ccccc3)nc2c1	u	u	-1%	13%	12%	16%
Cc1cc(C)c2nc(C)cc(Nc3ccc(C(=O)N(C)C)cc3)c2c1	x	4%	u	6%	x	2%
CC1(O)c2ccccc2C(=O)N1CCc1ccccc1F (stereo not drawn)	-8%	0%	33%	27%	-2%	-21%
COc1ccc(-c2noc(-c3ccccc3Cl)n2)cc1OC	-4%	x	224%	10µM*	-1%	-11%
Cc1ccc(C(=O)CN2C(=O)c3ccccc3S2(=O)=O)cc1	0%	76%	3.7µM*	25%	-8%	2%
CCOc1ccccc1NC(=O)C1CCCN1S(=O)(=O)c1ccccc1C(F)(F)F (stereo not drawn)	x	u	8.3µM*	u	x	x
COc1ccc(C2SCCN2C(=S)Nc2cccc(Cl)c2)cc1 (stereo not drawn)	u	2.1µM*	2.3µM*	u	-23%	-23%
O=c1[nH]c(Cc2ccccn2)nc2scc(-c3ccccc3Cl)c12	-18%	u	u	u	20%	1%
Cc1ccc2c(c1)NC(=O)C(CC(=O)NCCN(C)C)O2 (stereo not drawn)	3%	1.7µM*	x	9%	-3%	-2%
CC1CN(S(=O)(=O)Cc2ccccc2)CC(C)O1 (stereo not drawn)	x	u	9%	5%	x	u
CN(C)c1ccc(N=Nc2nc3ccccc3n2C)cc1	x	u	4%	10µM*	x	-34%
Clc1ccccc1-c1nnc2sc(-c3ccc4c(c3)OCO4)nn12	x	-19%	12µM*	-23%	x	u
SMILES	VACV mCherry inh	Pf growth 96h	Pf growth 48h	HCV inhibitor	VACV Venus inh	NS1 function inh
Cc1cc(C(=O)CSc2n[nH]c(N)n2)c(C)n1-c1ccccc1	x	x	105%	11µM*	x	2%
O=C(Oc1cccc2cccnc12)c1ccco1	x	1.3µM*	u	u	-11%	-5%
O=C(Nc1ccc2oc(-c3ccccc3)nc2c1)c1cc(-n2cnnc2)ccc1Cl	x	-26%	-24%	u	x	x
CC(C)CCN(C(=O)c1csnn1)C(C(=O)NC1CCCC1)c1ccc(F)cc1 (stereo not drawn)	-19%	1%	-9%	13%	-18%	2%
CC(=O)c1cccc(NC(=O)CN2C(=O)C3C4C=CC(C4)C3C2=O)c1 (stereo not drawn)	-7%	-27%	-7%	-9%	3%	u
Cn1cc(C(=O)CCl)c2ccccc21	x	u	u	7.9µM*	x	1%
Cc1cc2cc(C(=O)N3CCc4c([nH]c5ccccc45)C3c3ccccn3)ccc2o1 (stereo not drawn)	x	9.3µM*	10µM*	u	x	-35%
CC1CCCC(NC(=O)c2ccc3c(=O)n(CC4CCCO4)c(=O)[nH]c3c2)C1C (stereo not drawn)	i	u	2.6µM*	-13%	-7%	-8%
COc1ccc(-c2sc3cc4c(cc3c2C#CC2(O)CCCCC2)OCO4)cc1	u	u	u	1.6µM*	u	x
Cc1oncc1C(=O)Nc1ccc(C(F)(F)F)cc1	-16%	4.5µM*!	u	2%[8.37 µM]	-9%	-28%
O=C(NCc1ccc2c(c1)OCO2)c1cc(-c2ccccn2)nc2ccccc12	-4%	u	191%	10µM*	-5%	x
COc1ccc2oc(C(=O)NC(C)c3ccccn3)c(C)c2c1 (stereo not drawn)	i	x	x	-2%	-4%	x
C=CCc1cccc(CNc2c(C)n(C)n(-c3ccccc3)c2=O)c1O	x	66%	10µM*	32µM*	x	8%
COc1ccc(C(=O)NCc2cccs2)cc1S(=O)(=O)N1CCOCC1	i	4.1µM*	u	15%	8%	x
Cc1cc(C)n2nc(CC(=O)NCc3ccccc3Cl)nc2n1	-6%	3.3µM*	7%	5%	1%	6%
Cn1c(=O)c2sccc2n2c(CCCC(=O)NCCc3ccc(S(N)(=O)=O)cc3)nnc12	-1%	16%	7%	2%	-1%	2%
COC1C(OC(=O)/C=C/C=C/C=C/C=C/C(=O)O)CCC2(CO2)C1C1(C)OC1CC=C(C)C (stereo not drawn)	x	u	0.0038µM*	x	x	x
CCOC(=O)CN(C(=O)CSc1nnc(COc2ccc(OC)cc2)n1CC)c1ccccc1	-13%	6.6µM*	8.3µM*	6%	3%	-33%
CC(C)C(=O)Nc1cccc(C(=O)Nc2ccc(S(=O)(=O)N3CCOCC3)cc2)c1	i	10µM*	-11%	-29%	-18%	-10%

Screening results: PubChem, National Center for Advancing Translational Sciences (NCATS)
